Bioassay records deposited in PubChem by Broad Institute.
IDE exosite FP: insulin-degrading enzyme (human) exo-site inhibition. actives 6.3% (n = 17,000). P14735. purified IDE, FL-6b probe fluorescence polarization; active compounds read low. z-score at 20 µM. AID 1259349;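 active = z-score of -3 or lower, meaning strong loss of probe binding signal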;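 note: His-tagged human IDE residues 42-1019 made in E. coli with 30 nM FL-6b probe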
Numbers without * were called inactive; ! = repeats disagree. Shown is part of a subset that was picked to be rich in hits.

SMILES	IDE exosite FP
COc1ccc(-c2ccc([C@H]3[C@H]4CN(CC5CCOCC5)CCCCN4[C@H]3CO)cc2)cc1	0.75
O=C(Nc1ccccc1F)N1CC(=O)N2[C@@H](CO)[C@@H](c3ccc(C#Cc4ccc(F)cc4)cc3)[C@@H]2C1	0.6
CN1C(=O)c2cc(NC(=O)Nc3ccc(Cl)cc3)ccc2OC[C@H]2O[C@@H](CC(=O)NCCN3CCCCC3)CC[C@@H]21	-4.7*
O=C(c1cnccn1)N1CC(=O)N2[C@H](CO)[C@H](c3ccc(/C=C/c4ccccc4)cc3)[C@@H]2C1	-5.3*
c1ccc(CN2C[C@@H]3N[C@H](C2)C3c2ccc(-c3ccncc3)cc2)cc1 (some centres not stated)	2.4
CN1C(=O)c2cc(NC(=O)Nc3ccccc3Cl)ccc2OC[C@@H]2O[C@H](CC(=O)O)CC[C@@H]21	-0.56
COc1cccc(CN2CC3(CCN(C)CC3)c3c([nH]c4cc(OC)ccc34)[C@H]2CO)c1	-1.1
Cc1ccccc1-c1ccc([C@H]2[C@H]3CN(S(C)(=O)=O)CCCCN3[C@H]2CO)cc1	-0.86
O=C(Nc1ccc(F)cc1)N1CC(=O)N2[C@H](CO)[C@H](c3ccc(C#Cc4cccnc4)cc3)[C@@H]2C1	-0.63
O=C(c1cnccn1)N1C[C@H]2[C@@H](c3ccccc31)[C@@H](CO)N2CC1CCCC1	1.4
O=C(NCC[C@H]1CC[C@@H](NS(=O)(=O)Cc2ccccc2)[C@@H](CO)O1)C1CCCCC1	-0.035
C[C@H](O)C#Cc1ccc([C@@H]2[C@H]3CN(S(=O)(=O)Cc4ccccc4)CCCCN3[C@H]2CO)cc1	-0.67
Cc1ccccc1-c1ccc([C@@H]2[C@@H](CO)N3CCCCN(S(=O)(=O)c4ccc(F)cc4)C[C@H]23)cc1	2.4
COc1cccc(C#Cc2ccc([C@@H]3[C@H](CO)N4C(=O)CN(C(C)=O)C[C@@H]34)cc2)c1	-15*
CCCNC(=O)N1CC(=O)N2[C@H](CO)[C@@H](c3ccc(C#Cc4ccccc4)cc3)[C@@H]2C1	-6.9*
N#C[C@H]1[C@H](c2ccc(C#Cc3ccc(F)cc3)cc2)[C@H](CO)N1C(=O)C1CCCC1	4
CCCN1C[C@@H](C)[C@H](OC)CN(C)C(=O)c2cc(NC(=O)C3CCC3)ccc2OC[C@@H]1C	-0.58
COc1ccc2c3c([nH]c2c1)[C@H](CO)N(Cc1ccccn1)CC31CN(C(=O)CC2CC2)C1	-0.017
O=C(Nc1ccccc1)N1CC(=O)N2[C@H](C1)[C@@H](c1ccc(C#CC3CCCCC3)cc1)[C@@H]2CO	0.91
N#C[C@@H]1[C@H](c2ccc(C#Cc3ccccc3F)cc2)[C@@H](CO)N1C(=O)C1CCC1	-4.8*
O=C(Nc1ccc(F)cc1)N1CC(=O)N2[C@H](CO)[C@H](c3ccc(C4=CCCC4)cc3)[C@@H]2C1	0.43
OC[C@H]1[C@H](c2ccc(C#Cc3ccccc3F)cc2)[C@H]2CN(Cc3cncnc3)CCCCN21	-5.7*
Cc1noc(C)c1NC(=O)Nc1ccc2c(c1)C(=O)N(C)[C@H]1CC[C@H](CC(=O)N[C@H]3CCN(Cc4ccccc4)C3)O[C@@H]1CO2	-0.5
N#Cc1cccc(-c2ccc3c(c2)[C@H]2[C@H](CCN2S(=O)(=O)c2ccc(F)cc2)[C@H](CO)N3)c1	-0.027
CCC(=O)NC[C@H]1[C@@H](c2ccc(C3=CCCC3)cc2)[C@H](CO)N1C(=O)C1CC1	3.8
SMILES	IDE exosite FP
COc1ccccc1CN1C[C@@H]2N[C@H](C1)C2c1ccc(-c2ccccc2OC)cc1 (some centres not stated)	-10*
O=C(c1cccc(F)c1)N1CC(=O)N2[C@@H](CO)[C@@H](c3ccc(C#Cc4ccc(F)cc4)cc3)[C@@H]2C1	-0.9
OC[C@@H]1[C@@H](c2ccc(-c3cccc(F)c3)cc2)[C@@H]2CN(Cc3cncnc3)CCCCN12	0.63
COc1cccc(S(=O)(=O)N2[C@@H]3CNC[C@H]2C3c2ccc(-c3ccccc3C)cc2)c1 (some centres not stated)	-5.3*
CS(=O)(=O)N1CC(=O)N2[C@H](CO)[C@H](c3ccc(Br)cc3)[C@@H]2C1	-0.52
O=S(=O)(Cc1ccccc1)N1CCCCN2[C@H](C1)[C@@H](c1ccc(-c3ccccc3)cc1)[C@@H]2CO	-0.2
OC[C@H]1[C@@H](c2ccc(C#CC3(O)CCCC3)cc2)[C@@H]2CN(Cc3cccnc3)CCCCN12	1.1
CCN1CC(=O)N2[C@@H](CO)[C@H](c3ccc(-c4cccnc4)cc3)[C@@H]2C1	3.2
COc1ccc(C#Cc2ccc([C@@H]3[C@H]4CN(C(=O)C5CCOCC5)CC(=O)N4[C@H]3CO)cc2)cc1	3.4
C[C@H](CO)N1C[C@H](C)[C@@H](CN(C)S(=O)(=O)c2cccs2)Oc2ccc(NC(=O)Nc3cccc4ccccc34)cc2C1=O	-0.26
